PubChem BioAssay
Records with an inconclusive call do not appear. Activity calls are given as the source filed them. Cut-off not given; nearly all actives show IC50 up to about 30 µM.

Assay: growth inhibition of DIPG cells – cell-based, MIPE5.0 library, qHTS (AID 1347068)
Conditions: SU-DIPG-XXV viability

Which outcome does the source give for `O=c1[nH]cc(F)c(=O)[nH]1` here?
Its outcome is “inactive”.

For `CCc1nc(N)nc(N)c1-c1ccc(Cl)cc1`, which outcome is on record?
The outcome was “inactive”.

Which outcome does the source give for `Cc1ccc(C)c(OCCCC(C)(C)C(=O)O)c1` here?
Its outcome is “inactive”.

Which outcome does the source give for `NC(=O)c1cnccn1` here?
Its outcome is “inactive”.

For `Cc1ncc([N+](=O)[O-])n1CC(C)O` (stereo not drawn), which outcome is on record?
The outcome was “inactive”.

For `Cc1ccc(-c2cc(C(F)(F)F)nn2-c2ccc(S(N)(=O)=O)cc2)cc1`, which outcome is on record?
The outcome was “inactive”.

With `O=S(=O)(O)CCS` as the compound, how does the outcome read?
Its outcome is “inactive”.

With `C/C=C/C(=O)N(CC)c1ccccc1C` as the compound, how does the outcome read?
Its outcome is “inactive”.

For `c1ccc2[nH]c(-c3cscn3)nc2c1`, which outcome is on record?
Its outcome is “inactive”.

With `CCCNCC(O)COc1ccccc1C(=O)CCc1ccccc1` (stereo not drawn) as the compound, how does the outcome read?
Its outcome is “inactive”.

Which outcome does the source give for `CN(CCOc1ccc(CC2SC(=O)NC2=O)cc1)c1ccccn1` (stereo not drawn) here?
Its outcome is “inactive”.

For `CCn1cc(C(=O)O)c(=O)c2cc(F)c(N3CCN(C)CC3)cc21`, which outcome is on record?
The outcome was “inactive”.

With `NS(=O)(=O)c1cc2c(cc1Cl)NC=NS2(=O)=O` as the compound, how does the outcome read?
The outcome was “inactive”.
